Compound activity (PubChem)
The list is not random: actives were taken first. Their share in the collection is about 19%.
TDP1 cell CPT: DT40-hTDP1 cell growth loss with CPT. chicken DT40 Tdp1-/-;hTDP1 cells + 20 nM CPT, ATP luminescence, 48 h. Potency, µM (series often up to 46.2 µM), without a hit: top-dose activity change, negative = growth inhibition, most hits filed as inhibitors. 420,000 tested, 12% active. AID 686979; note: potency is the fitted concentration of half-maximal effect; nearly all actives have a fitted effect of over 55% in size
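Cell growth measured by CellTiter-Glo luminescence after a minimum 48 h, 37 C compound exposure with 20 nM CPT in Tdp1-knockout DT40 cells stably expressing hTDP1, seeded 400/well; qHTS titration format.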
IL1B secr inh: blocks inflammasome-driven IL-1 beta release; THP-1 LPS/ATP IL-1B secretion, AlphaLISA, 16 h; hits give low values; activity change, % at 57.5 µM; 360,000 tested, 4.7% active; AID 743279; in the data active = activity change below about -50%; inconclusive = mostly about -30% to -49%
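THP-1 cells pretreated 1 hr with compounds (up to 57.5 uM final), then stimulated with LPS (250 ng/mL final) plus ATP (1.25 mM final); secreted IL-1B measured by AlphaLISA after 16 hr, decreased signal indicating inhibition.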
HT1080NT lethal: kills 2HG-producing HT-1080-NT fibrosarcoma cells. AID 686970. 360,000 tested, 1.6% active. HT-1080-NT fibrosarcoma viability, CellTiter-Glo ATP luminescence, 48 h. Potency, µM (series often up to 46.1 µM), for the others: at the top dose activity, negative = less viability, most hits filed as cytotoxic;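 note: NT is the 2HG producing partner of a matched IDH1 knockdown line; potency is the fitted concentration of half-maximal effect; 0% = DMSO-treated cells and -100% = media-only wells without cells; nearly all actives have a fitted effect of over 55% in size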
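A 48-hour cytotoxicity screen used HT-1080-NT cells plated 2 hours before compound delivery. ATP-based CellTiter-Glo luminescence measured viability, normalized to DMSO and no-cell controls.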
HT1080 IDH1KD tx: kills HT-1080 cells with IDH1 knockdown; 360,000 tested, 2% active; HT-1080 IDH1 knockdown viability, ATP luminescence, 48 h; Potency, µM (doses to about 46.1 µM), inactives show at the highest dose activity, negative = toxicity, usual class: cytotoxic; AID 686971;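 note: potency is the fitted concentration of half-maximal effect; 0% = DMSO wells and -100% = cell-free medium wells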
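CellTiter-Glo luminescence after 48 h compound exposure at 37 degrees C of IDH1-knockdown HT-1080 cells in 5% FBS RPMI. %Activity scaled between DMSO wells and cell-free media wells, with curves fitted and assigned curve classes.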
TDP1 cell noCPT: qHTS for Inhibitors of human tyrosyl-DNA phosphodiesterase 1 (TDP1): qHTS in cells in absence of CPT; Potency, µM (doses to about 46.2 µM), for inactives: at the highest dose activity change, negative = growth inhibition, actives largely listed as inhibitors; DT40 Tdp1-/- hTDP1 cells, no CPT, ATP luminescence, 48 h; 420,000 tested, 15% active; note: potency is the fitted concentration of half-maximal effect; nearly all actives have a fitted effect of over 55% in size
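No-CPT arm: Tdp1-/-;hTDP1 DT40 cells (400/well) plus compounds, incubated ≥48 hr at 37 °C. Readout CellTiter-Glo luminescence.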
Numbers without * were called inactive; ! = not confirmed by another sample; [ ] = remark or other dose. Unless noted, calls come from the whole dose curve; as a rule, active = well fitted curve in the direction sought with a large enough effect; inconclusive = small, poorly fitted or top-dose-only effect, or another doubt; inactive = no such curve, though single readings can be large; an effect the other way counts as inactive or inconclusive. Unless noted, % is set by controls: 0 for no effect and ±100 for the full control effect.

How did CC(=Nc1ccc(O)cc1)c1sc2ccccc2c1O do in these assays?
TDP1 cell CPT: 15µM*; IL1B secr inh: -5; HT1080NT lethal: -10%; HT1080 IDH1KD tx: -21%; TDP1 cell noCPT: 13µM*

How did O=C(C[C@H]1C/C=C\CC[C@H](Cc2ccc(F)cc2)C(=O)O[C@H](c2ccccc2)CNC1=O)N[C@H](CO)Cc1ccccc1 do in these assays?
TDP1 cell CPT: 13µM*; IL1B secr inh: 0; HT1080NT lethal: inconclusive; HT1080 IDH1KD tx: inconclusive; TDP1 cell noCPT: 13µM*

What do the screens show for `Cc1nc(-c2cccc(S(=O)(=O)N3CCC(C(=O)NCc4ccccc4Cl)CC3)c2)no1`?
TDP1 cell CPT: 18µM*; TDP1 cell noCPT: -88%

What do the screens show for `COC(=O)CCC(=O)c1ccn(S(=O)(=O)c2ccccc2)c1`?
TDP1 cell CPT: -20%; IL1B secr inh: 11; HT1080NT lethal: 1%; HT1080 IDH1KD tx: -6%; TDP1 cell noCPT: 1%

What do the screens show for `Cc1cc(OCc2cc(C(=O)N(C)Cc3nonc3C)no2)cc(C)c1Cl`?
TDP1 cell CPT: inconclusive; IL1B secr inh: -16; HT1080NT lethal: -25%; HT1080 IDH1KD tx: -23%; TDP1 cell noCPT: -3%

What do the screens show for `CCC1Cc2[nH][nH]c(=O)c2C(CC)O1` (stereo not drawn)?
TDP1 cell CPT: -8%; IL1B secr inh: 5; HT1080NT lethal: 12%; HT1080 IDH1KD tx: 3%; TDP1 cell noCPT: -17%

How did Cc1cccc2nc(CNC(=O)CN3Cc4cc(Cl)ccc4OC(C)C3)cn12 (stereo not drawn) do in these assays?
TDP1 cell CPT: 4.1µM*; TDP1 cell noCPT: 5.8µM*

What do the screens show for `Cc1ccccc1C(=O)NC(C)c1nnc2n1CCN(Cc1ccc(F)cc1)CC2` (stereo not drawn)?
TDP1 cell CPT: 16%[9.04 µM]; TDP1 cell noCPT: -1%

Results for CCOc1ccccc1N1CCN(C(=O)C2CSC3(C)CCC(=O)N23)CC1 (stereo not drawn) ?
TDP1 cell CPT: -12%; IL1B secr inh: 16; HT1080NT lethal: 4%; HT1080 IDH1KD tx: -8%; TDP1 cell noCPT: -25%

How did CCOC(=O)C1=C(COC(=O)c2ncc(Cl)c(Cl)c2Cl)NC(=O)NC1C (stereo not drawn) do in these assays?
TDP1 cell CPT: 7%; IL1B secr inh: -20; HT1080NT lethal: 4%; HT1080 IDH1KD tx: 0%; TDP1 cell noCPT: 15%

Results for CC(C)C[C@H](N)c1cn([C@@H](Cc2ccc(O)cc2)C(=O)N2CCNCC2)nn1 ?
TDP1 cell CPT: 6%; IL1B secr inh: 19; HT1080NT lethal: 1%; HT1080 IDH1KD tx: 7%; TDP1 cell noCPT: 0%

How did COCCCN(C(=O)CSc1nc2ccccc2c(=O)n1C)c1c(N)n(Cc2ccccc2)c(=O)[nH]c1=O do in these assays?
TDP1 cell CPT: -5%; IL1B secr inh: 24; HT1080NT lethal: 9%; HT1080 IDH1KD tx: 14%; TDP1 cell noCPT: inconclusive

How did COC(=O)[C@@]12C[C@@H](CC(=O)NCc3ccc(C)o3)C(=O)N(Cc3ccco3)C1=CCC(C)(C)C2 do in these assays?
TDP1 cell CPT: inconclusive; IL1B secr inh: -11; HT1080NT lethal: 1%; HT1080 IDH1KD tx: -11%; TDP1 cell noCPT: inconclusive

How did O=C(CN(C(=O)c1cc2c(s1)CCC2)C1CCCC1)NCc1cccs1 do in these assays?
TDP1 cell CPT: 8.2µM*; IL1B secr inh: inconclusive; HT1080NT lethal: -7%; HT1080 IDH1KD tx: 5%[9.24 µM]; TDP1 cell noCPT: 18µM*

Results for CCn1c(SC(C)C)nnc1-c1cc(-c2ccccc2)sc1N ?
TDP1 cell CPT: inconclusive; IL1B secr inh: -6; HT1080NT lethal: 0%; HT1080 IDH1KD tx: -12%; TDP1 cell noCPT: 16µM*

What do the screens show for `O=C1SCCC1NS(=O)(=O)c1ccc([N+](=O)[O-])cc1` (stereo not drawn)?
TDP1 cell CPT: -28%; IL1B secr inh: 5; HT1080NT lethal: 0%; HT1080 IDH1KD tx: -2%; TDP1 cell noCPT: 2%

Results for CSc1ccc(-c2nc3cnccn3c2Nc2ccc3c(c2)OCO3)cc1 ?
TDP1 cell CPT: inconclusive; IL1B secr inh: 86; HT1080NT lethal: inconclusive; HT1080 IDH1KD tx: inconclusive; TDP1 cell noCPT: inconclusive

What do the screens show for `CNC(=O)c1ccc(-c2cc3onc(-c4ccccc4)c3c(=O)n2C)cc1`?
TDP1 cell CPT: 18µM*; IL1B secr inh: 0; HT1080NT lethal: -1%; HT1080 IDH1KD tx: 1%; TDP1 cell noCPT: 23µM*

How did Cn1c(CO)c(-c2ccccc2)c2cc([N+](=O)[O-])ccc21 do in these assays?
TDP1 cell CPT: -19%; IL1B secr inh: 0; HT1080NT lethal: inconclusive; HT1080 IDH1KD tx: inconclusive; TDP1 cell noCPT: inconclusive

Results for Cc1ccc(C)c(CN2CCC(CNC(=O)Nc3ccc(Br)cc3F)CC2)c1 ?
TDP1 cell CPT: 10µM*; IL1B secr inh: -83*; HT1080NT lethal: 16µM*; HT1080 IDH1KD tx: inconclusive; TDP1 cell noCPT: inconclusive

Results for Cc1ccccc1OCCn1c(C)nc2ccccc21 ?
TDP1 cell CPT: inconclusive; IL1B secr inh: -26; HT1080NT lethal: -18%; HT1080 IDH1KD tx: inconclusive; TDP1 cell noCPT: inconclusive

How did Cc1c(C)n(CC(O)CSc2ccccc2)c2ccccc12 (stereo not drawn) do in these assays?
TDP1 cell CPT: inconclusive; IL1B secr inh: inconclusive; HT1080NT lethal: -30%; HT1080 IDH1KD tx: inconclusive; TDP1 cell noCPT: inconclusive

Results for CC(C)C[C@H]1CNC(=O)C(=O)N1C[C@@H]1CCCN1C[C@H](Cc1ccc(O)cc1)N1C[C@H](Cc2ccccc2)N(CC2CCCCCC2)C(=O)C1=O ?
TDP1 cell CPT: inconclusive; IL1B secr inh: -3; HT1080NT lethal: inconclusive; HT1080 IDH1KD tx: inconclusive; TDP1 cell noCPT: inconclusive

What do the screens show for `Nc1cc(-c2ccncc2)c[nH]c1=O`?
TDP1 cell CPT: inconclusive; IL1B secr inh: 19; HT1080NT lethal: 27%; HT1080 IDH1KD tx: 4%; TDP1 cell noCPT: 16µM*!

How did CCOC(=O)c1c(S(=O)(=O)N2CCC(C(=O)Nc3ccc(OCC)cc3)CC2)c(C)n(C)c1C do in these assays?
TDP1 cell CPT: -8%; TDP1 cell noCPT: -6%

What do the screens show for `O=C(COC(=O)c1ccccc1)NCCCCc1ccccc1`?
TDP1 cell CPT: -11%; IL1B secr inh: -10; HT1080NT lethal: 1%; HT1080 IDH1KD tx: 1%; TDP1 cell noCPT: inconclusive

What do the screens show for `COc1ccc2[nH]c3c(c2c1)CCNC3c1ccc([N+](=O)[O-])o1` (stereo not drawn)?
TDP1 cell CPT: 9.2µM*; IL1B secr inh: -15; HT1080NT lethal: -1%; HT1080 IDH1KD tx: -2%; TDP1 cell noCPT: 6.5µM*

Results for Cc1ccc(CNC(=O)c2c(O)nc3ccccn3c2=O)cc1 ?
TDP1 cell CPT: inconclusive; TDP1 cell noCPT: 29µM*
